Results from PubChem BioAssay.
Calls of active or inactive are those of the source. Unless noted, the rule behind the calls is not given here.

Columns and labels:
[1] = compounds binding Alexa647 anti-His antibody – biochemical, small-molecule microarray, 635 nm fluorescence, artefact control for SMM control protein annotation, primary screen (AID 1128); details: higher = more signal;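 note: score merges feature fluorescence with signal-to-noise for each printed compound spot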
[2] = test system: Human papillomavirus type 1a E7 protein (residues 1-88); assay: HPV1a E7 small-molecule binders, primary screen, biochemical, small-molecule microarray, residues 1-88, 635 nm (AID 1129); details: small-molecule microarray binding, fluorescence 635 nm; higher = more signal
[3] = molecular target: Focal adhesion kinase 1 (Homo sapiens) (UniProt Q05397); assay: PTK2 protein binding on printed compound slides – biochemical, small-molecule microarray, 635/667 nm fluorescence, BSA, DTT, primary screen (AID 1130); details: 635 nm fluorescence, higher = more signal;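 note: composite of spot emission at 667 nm and signal to noise over triplicate slides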
Focal adhesion kinase 1 (Homo sapiens), sequence (Q05397 whole entry, looked up): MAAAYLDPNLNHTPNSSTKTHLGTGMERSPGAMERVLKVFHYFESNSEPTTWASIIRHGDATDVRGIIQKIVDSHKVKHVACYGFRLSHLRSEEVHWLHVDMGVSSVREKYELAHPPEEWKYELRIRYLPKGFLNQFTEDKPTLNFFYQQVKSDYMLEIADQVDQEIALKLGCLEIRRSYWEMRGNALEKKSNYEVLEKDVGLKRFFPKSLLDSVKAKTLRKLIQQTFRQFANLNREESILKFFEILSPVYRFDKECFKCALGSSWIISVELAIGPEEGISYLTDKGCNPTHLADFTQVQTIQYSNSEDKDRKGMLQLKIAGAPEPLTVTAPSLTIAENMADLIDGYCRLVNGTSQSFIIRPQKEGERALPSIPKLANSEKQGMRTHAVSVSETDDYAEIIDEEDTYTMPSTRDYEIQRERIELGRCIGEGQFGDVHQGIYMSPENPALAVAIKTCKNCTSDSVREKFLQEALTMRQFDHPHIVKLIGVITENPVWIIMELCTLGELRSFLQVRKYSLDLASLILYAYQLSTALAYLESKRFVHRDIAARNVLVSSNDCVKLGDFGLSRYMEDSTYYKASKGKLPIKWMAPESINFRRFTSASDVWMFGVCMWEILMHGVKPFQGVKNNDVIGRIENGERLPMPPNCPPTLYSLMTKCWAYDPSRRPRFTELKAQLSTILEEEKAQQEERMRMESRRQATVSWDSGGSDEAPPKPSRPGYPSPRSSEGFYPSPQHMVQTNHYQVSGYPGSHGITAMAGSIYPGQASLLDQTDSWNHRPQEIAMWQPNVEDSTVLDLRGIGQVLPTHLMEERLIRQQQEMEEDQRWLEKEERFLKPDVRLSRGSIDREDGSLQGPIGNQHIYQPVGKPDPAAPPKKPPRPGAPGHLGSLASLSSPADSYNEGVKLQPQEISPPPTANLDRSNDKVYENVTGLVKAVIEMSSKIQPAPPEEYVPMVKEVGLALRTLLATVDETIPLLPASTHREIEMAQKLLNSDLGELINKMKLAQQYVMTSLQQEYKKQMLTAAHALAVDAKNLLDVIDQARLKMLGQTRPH

[4] = test system: Fibrinogen (Alexa647-labelled); assay: Alexa647-fibrinogen binding to printed small molecules – biochemical, small-molecule microarray, 635/667 nm fluorescence, artefact control for SMM control-protein annotation, profiling panel (AID 1131); details: fibrinogen-A647 binding fluorescence, higher = more signal;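 note: z-score merges 667 nm fluorescence with per-spot signal-to-noise over triplicate slides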
[5] = molecular target: Follistatin (Homo sapiens) (UniProt P19883); assay: FST protein binding to printed compounds – biochemical, small-molecule microarray, 635/667 nm fluorescence, primary screen (AID 1132); details: 635 nm fluorescence, higher = more signal
Follistatin (Homo sapiens), sequence (P19883 whole entry, looked up): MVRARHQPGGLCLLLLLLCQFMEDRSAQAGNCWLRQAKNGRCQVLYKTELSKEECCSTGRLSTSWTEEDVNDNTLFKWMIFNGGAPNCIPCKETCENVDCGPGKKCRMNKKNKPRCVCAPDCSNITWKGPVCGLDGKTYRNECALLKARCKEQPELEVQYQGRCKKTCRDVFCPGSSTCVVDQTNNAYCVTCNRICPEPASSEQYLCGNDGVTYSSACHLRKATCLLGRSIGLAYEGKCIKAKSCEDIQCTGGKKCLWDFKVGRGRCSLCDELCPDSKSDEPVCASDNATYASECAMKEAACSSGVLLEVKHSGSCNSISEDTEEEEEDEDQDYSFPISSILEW

[6] = molecular target: Fibroblast growth factor 2 (Homo sapiens) (UniProt P09038); assay: basic fibroblast growth factor binding to printed compounds – biochemical, small-molecule microarray, 635/667 nm fluorescence, primary screen (AID 1133); details: FGF2, fluorescence 635/667, higher = more signal
Fibroblast growth factor 2 (Homo sapiens), sequence (P09038 whole entry, looked up): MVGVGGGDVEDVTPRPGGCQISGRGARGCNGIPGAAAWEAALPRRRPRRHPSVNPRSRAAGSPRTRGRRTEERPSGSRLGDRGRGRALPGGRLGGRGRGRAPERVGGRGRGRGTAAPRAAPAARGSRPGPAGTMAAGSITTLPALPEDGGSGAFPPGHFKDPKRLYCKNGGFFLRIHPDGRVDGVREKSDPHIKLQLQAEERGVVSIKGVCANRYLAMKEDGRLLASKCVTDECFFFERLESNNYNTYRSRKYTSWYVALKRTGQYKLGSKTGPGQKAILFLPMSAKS

[7] = JC-1 mitochondrial potential readout, lung cancer cells – cell-based, A549, JC-1 fluorescence, basal, 24 h, 100 nL, profiling panel (AID 1138); details: higher = more signal;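 note: A549 lung adenocarcinoma cells under basal conditions with no added stimulus; test concentration not given here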
Lefty1 = Lefty1 protein binding to printed compounds – biochemical, small-molecule microarray, 635/667 nm fluorescence, primary screen (AID 1139); details: fluorescence 635/667, higher = more signal
[8] = test system: wheat germ agglutinin (Triticum aestivum), Alexa647-labelled; assay: Alexa647-WGA lectin binding to printed small molecules – biochemical, small-molecule microarray, 635/667 nm fluorescence, artefact control for SMM control-protein annotation, profiling panel (AID 1140); details: WGA-A647 binding, 635 nm fluorescence, higher = more signal;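 note: score merges 667 nm feature emission with signal to noise over triplicate slides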
[9] = molecular target: Luciferin 4-monooxygenase (Photinus pyralis) (UniProt P08659); assay: inhibition of purified Photinus pyralis luciferase – biochemical, luminescence, purified enzyme, 2006 set, primary screen (AID 1141); details: purified firefly luciferase, SteadyGlo luminescence, 30 min; higher = more signal, called active from +8 up or from −8 down;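 note: cell-free assay with purified firefly luciferase at 100 ng per well in PBS; test concentration not given here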
Luciferin 4-monooxygenase (Photinus pyralis), sequence (P08659 whole entry, looked up): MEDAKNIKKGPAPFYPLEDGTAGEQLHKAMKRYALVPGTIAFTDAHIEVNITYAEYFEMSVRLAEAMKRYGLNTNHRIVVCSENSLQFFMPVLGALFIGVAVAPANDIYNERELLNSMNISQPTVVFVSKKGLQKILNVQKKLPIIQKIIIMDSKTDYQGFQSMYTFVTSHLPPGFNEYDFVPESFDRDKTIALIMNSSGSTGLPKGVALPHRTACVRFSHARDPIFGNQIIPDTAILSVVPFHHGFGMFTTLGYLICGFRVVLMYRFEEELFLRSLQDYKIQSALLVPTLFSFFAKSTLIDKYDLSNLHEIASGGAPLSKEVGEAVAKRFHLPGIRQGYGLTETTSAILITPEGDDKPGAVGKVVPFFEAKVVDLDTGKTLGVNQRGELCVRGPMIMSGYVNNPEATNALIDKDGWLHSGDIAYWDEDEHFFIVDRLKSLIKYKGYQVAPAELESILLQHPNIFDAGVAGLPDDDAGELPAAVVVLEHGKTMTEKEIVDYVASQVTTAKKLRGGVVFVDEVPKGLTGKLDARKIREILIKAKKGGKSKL

[10] = test system: Wnt5a (protein binding on small-molecule microarray); assay: small molecules binding Wnt5a protein – biophysical, small-molecule microarray, 635/667 nm fluorescence, primary screen (AID 1142); details: 635 nm fluorescence, higher = more signal;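 note: fluorescence read at 667 nm with signal to noise per printed feature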
[11] = ATP-based viability of Huh7 replicon cells – cell-based, CellTiter-Glo luminescence, basal, 48 h, cytotoxicity control for HCV replication inhibitor project, primary screen (AID 1143); details: higher = more signal, called active from +8 up or from −8 down;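 note: Huh7 hepatoma cells carrying a hepatitis C replication reporter with no stimulus; test concentration not given here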
[12] = Pseudomonas biofilm growth suppression – PAO1 strain, BacTiter-Glo luminescence, LB-PBS, primary screen (AID 1144); details: P. aeruginosa PAO1 biofilm, 12 h, higher = more signal
[13] = basal CRE-LacZ reporter activity in PC12 – cell-based, unstimulated, primary screen (AID 1145); details: no forskolin, luminescence, 4.5 h, higher = more signal, called active from +8 up or from −8 down
[14] = forskolin-driven CRE-LacZ activity in PC12 – cell-based, CRE-LacZ reporter, forskolin-stimulated, primary screen (AID 1146); details: luminescence, 4.5 h, higher = more signal, called active from +8 up or from −8 down;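 note: PC12 cells with 6xCRE LacZ reporter stimulated by forskolin 10 µM; beta-galactosidase reporter signal reflecting CREB driven transcription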
[15] = molecular target: Streptavidin (Streptomyces avidinii) (UniProt P22629); assay: compounds binding control protein streptavidin – biophysical, small-molecule microarray, 635/667 nm fluorescence, artefact control for SMM compound annotation, primary screen (AID 1147); details: higher = more signal;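 note: signal reflects streptavidin binding to arrayed compounds as a control protein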
Streptavidin (Streptomyces avidinii), sequence (P22629 whole entry, looked up): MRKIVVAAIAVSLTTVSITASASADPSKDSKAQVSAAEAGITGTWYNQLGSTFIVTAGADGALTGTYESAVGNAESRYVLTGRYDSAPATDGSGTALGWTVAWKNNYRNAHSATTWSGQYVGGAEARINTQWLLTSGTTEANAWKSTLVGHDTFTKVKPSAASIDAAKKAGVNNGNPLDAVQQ

[16] = probe aInhba binding on compound microarray – biochemical, small-molecule microarray, 635/667 nm fluorescence, primary screen (AID 1148); details: higher = more signal;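 note: score merges 667nm spot fluorescence with signal-to-noise for antibody binding to printed compounds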
Torsin-1A (Homo sapiens) [17] = molecular target: Torsin-1A (Homo sapiens) (UniProt O14656); assay: TOR1A wild-type binding on microarray – cell lysate, small-molecule microarray, lysate, 635/667 nm, primary screen (AID 1149); details: COS7 hTOR1A-WT lysate, 635 nm fluorescence, higher = more signal
Torsin-1A (Homo sapiens), sequence (O14656 whole entry, looked up): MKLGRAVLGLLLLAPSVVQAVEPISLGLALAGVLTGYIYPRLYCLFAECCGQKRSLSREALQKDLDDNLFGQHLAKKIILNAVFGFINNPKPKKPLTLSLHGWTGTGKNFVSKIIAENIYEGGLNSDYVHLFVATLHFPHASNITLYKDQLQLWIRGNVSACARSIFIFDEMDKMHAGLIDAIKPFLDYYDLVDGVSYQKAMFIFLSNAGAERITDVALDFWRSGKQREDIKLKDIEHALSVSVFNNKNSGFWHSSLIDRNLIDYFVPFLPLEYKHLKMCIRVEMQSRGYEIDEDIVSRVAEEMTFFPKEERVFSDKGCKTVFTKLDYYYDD

Torsin-1A (Homo sapiens) [18] = molecular target: Torsin-1A (Homo sapiens) (UniProt O14656); assay: torsin A mutant lysate binding on microarrays – cell lysate, small-molecule microarray, COS7 lysate, 635/667 nm fluorescence, primary screen (AID 1150); details: COS7 hTOR1A mutant lysate, 635 nm fluorescence, higher = more signal;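 note: score pools 667 nm emission and signal to noise measuring lysate protein binding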
[19] = test system: Sonic hedgehog protein (Shh); assay: Sonic hedgehog microarray binding compounds – biochemical, small-molecule microarray, 635/667 nm fluorescence, primary screen (AID 1151); details: 635 nm fluorescence, higher = more signal;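 note: Shh protein binding to compounds spotted on small-molecule microarray slides; score combines spot fluorescence intensity with signal-to-noise across triplicate slides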

SMILES	composite z-score [1]	composite z-score [2]	composite z-score [3]	composite z-score [4]	composite z-score [5]	composite z-score [6]	z-score [7]	composite z-score (Lefty1)	composite z-score [8]	z-score [9]	composite z-score [10]	z-score [11]	z-score [12]	z-score [13]	z-score [14]	composite z-score [15]	composite z-score [16]	composite z-score (Torsin-1A (Homo sapiens) [17])	composite z-score (Torsin-1A (Homo sapiens) [18])	composite z-score [19]
COCCOC(=O)N1C(=O)[C@@]2(c3ccccc31)[C@H](c1ccccc1OCCO)N1[C@H](c3ccccc3)[C@H](c3ccccc3)OC(=O)[C@H]1[C@@H]2C(=O)N1CCN(c2ncccn2)CC1	1.22	1.15	0.1	0.64	0.755	0.385	-1.21	0.962	1.1	-0.388 (inactive)	-0.0525	-2.08 (inactive)	0.235 (inactive)	-0.0688 (inactive)	3.84 (inactive)	0.498	-0.0102	0.447	0.489	1.34
CC(C)(C)OC(=O)CC[C@]1(C(=O)N2CCOCC2)N=C(c2ccc(OCCCO)cc2)O[C@H]1c1ccccc1N=[N+]=[N-]	2.82	1.27	0.566	0.946	1.18	0.449	2.26	0.146	1.02	-9.23 (active)	0.846	-0.884 (inactive)	1.17 (inactive)	1.31 (inactive)	-1.4 (inactive)	1.42	0.236	0.64	1.7	-0.371
COCCOC(=O)N1C(=O)[C@@]2(c3cc(C#Cc4ccc(OC)cc4)ccc31)[C@H](c1ccc(O)cc1)N1[C@H](c3ccccc3)[C@H](c3ccccc3)OC(=O)[C@H]1[C@@H]2C(=O)N1CCc2cc(OC)c(OC)cc2C1	0.744	0.7	1.02	0.935	1.02	0.413	-0.734	0.785	0.555	0.644 (inactive)	0.164	-1.93 (inactive)	-1.57 (inactive)	-1.42 (inactive)	-0.397 (inactive)	1.25	0.0317	0.807	0.964	0.643
C=CC(=C)[C@H]1Oc2ccccc2S(=O)(=O)N2CCC[C@@H]12	-0.133	-0.492	-0.139	0.224	0.434	0.0668	0.16	0.201	0.023	-0.261 (inactive)	0.0964	-4.18 (inactive)	1.16 (inactive)	0.483 (inactive)	0.133 (inactive)	0.331	-0.0332	-1.02	-1.06	0.0906
CC(C)=CCCC(C)=CC(O)C1C=CC2C(=O)N(C)C(=O)C2N1Nc1ccccc1 (stereo not given)	1.17	1.21	0.832	1.03	1.38	0.709	0.797	1.08	1.22	0.15 (inactive)	0.485	-2.96 (inactive)	-0.545 (inactive)	-0.333 (inactive)	-0.465 (inactive)	1.87	0.115	-0.365	0.178	1.32
